The record followed here is PubChem BioAssay (NCI).

Structures are written as SMILES. About 79,000 compounds went through this panel and 15% of them were active in at least one assay; those are over-represented in the sample as a whole. Unmarked numbers belong to inactive results. Activity calls are given as the source filed them. No stated cut-off is given here; in the data, active means growth inhibition above about 70%; inactive means the rest.

Assay [1] is described as follows: NCI Yeast Anticancer Drug Screen. Data for the rad50 strain (AID 155).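 Further: 0% = growth of vehicle-only cultures of the same strain.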 Particulars: S. cerevisiae rad50 strain growth inhibition; at 50.0 µM; active compounds read high. The gist of the method: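 A DNA repair-deficient yeast mutant serves as the test organism; compound-induced growth inhibition is calculated against vehicle-treated cells.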
A short description of assay [2]: NCI Yeast Anticancer Drug Screen. Data for the mec2-1 strain (AID 157). Particulars: S. cerevisiae mec2-1 strain, at 50.0 µM, active compounds read high. The procedure, abridged: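 Compounds were applied to mec2-1 yeast cells. Their growth was then compared with that of vehicle-treated cultures to give growth inhibition.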
Assay [3] can be described thus: NCI Yeast Anticancer Drug Screen. Data for the sgs1 mgt1 strain (AID 161).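 Further: 0% = growth of cultures given vehicle only.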 Conditions: S. cerevisiae sgs1 mgt1 strain, at 50.0 µM, active compounds read high. The procedure, abridged:
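Growth of a repair-deficient yeast mutant was monitored after compound treatment and expressed as inhibition relative to vehicle-treated cultures.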

A short description of assay [4]: NCI Yeast Anticancer Drug Screen. Data for the cln2 rad14 strain (AID 165).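 Further: 0% = growth equal to vehicle treated cultures.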 Conditions: S. cerevisiae cln2 rad14 strain, at 50.0 µM, active compounds read high. The gist of the method: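 Strain: cln2 rad14 yeast, altered in cell cycle control and DNA damage repair. Read-out: growth inhibition vs vehicle.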
Assay [5] in a line: NCI Yeast Anticancer Drug Screen. Data for the bub3 strain (AID 167). Conditions: S. cerevisiae bub3 mutant strain, at 50.0 µM, active compounds read high. The gist of the method:
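Inhibition values come from growth of compound-treated mutant yeast normalised to vehicle-treated controls.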

A short description of assay [6]: NCI Yeast Anticancer Drug Screen. Data for the mlh1 rad18 strain (AID 175). Particulars: S. cerevisiae mlh1 rad18 strain growth inhibition; at 50.0 µM; active compounds read high. The procedure, abridged:
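A repair-deficient yeast strain is exposed to test compound, and growth is scored relative to vehicle-treated controls.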

Regarding `NS(=O)(=O)c1ccc(N2C(=O)C(=O)N(c3ccccc3)C2=S)cc1`, the growth inhibition in assay [1] was -15.8%; in assay [2], -11.9%; in assay [3], -16.2%; in assay [4], -39.4%; in assay [5], -3.75%; in assay [6] it was -20.5%.

Take `N#CCCN(N)S(=O)(=O)c1ccccc1`: the growth inhibition in assay [1] is 3.7%; in assay [2], 7.65%; in assay [3], 0%; in assay [4], -34.7%; in assay [5] it was 2.85%; in assay [6], -0.2%.

In the case of `CCCCC(=O)Nc1ccc(S(=O)(=O)O)c(N=NC2C(=O)N(c3ccccc3)N=C2C)c1` (stereo not given), the growth inhibition in assay [1] was 27.1%; in assay [2] it was -10.6%; in assay [3], 5.6%; in assay [4], -13%; in assay [5], -3%; in assay [6], 15%.

For the compound `c1nc2c([nH]1)CNCC2`, the growth inhibition in assay [1] is -3.05%; in assay [2], -11.2%; in assay [3], -9.05%; in assay [4] it was -65.7%; in assay [5], -12.2%; in assay [6], 5%.

In the case of `O=C1C(Br)=CC(Br)=C/C1=N/Br`, the growth inhibition in assay [1] was 70.6% (active); in assay [2], 61.5%; in assay [3], 85.2% (active); in assay [4], 61.1%; in assay [5], 70% (active); in assay [6] it was 78.5% (active).

On to `CC1=C(O)C(=O)C(C2=C(O)C(=O)C(C)=C(O)C2=O)=C(O)C1=O`, for which the growth inhibition in assay [1] was 5.3%; in assay [2] it was -12.4%; in assay [3], 24.4%; in assay [4], 10%; in assay [5] it was 5.8%; in assay [6], 12.6%.

Regarding `C/C=C(/C)c1ccccc1`, the growth inhibition in assay [1] was -5.1%; in assay [2], 1.8%; in assay [3], -1.1%; in assay [4] it was 10.4%; in assay [5], 4.55%; in assay [6], 24.6%.

As to `C/C(=C1/CCOC1=O)c1cccc(/C(C)=C2\CCOC2=O)c1`, the growth inhibition was 3.9% in assay [1]; 3.55% in assay [2]; -3.05% in assay [3]; -29.4% in assay [4]; 5.35% in assay [5]; 2.75% in assay [6].

As to `O=C(O)c1n[nH]c2ccccc12`, the growth inhibition in assay [1] is 8.5%; in assay [2], -14.1%; in assay [3], 3.75%; in assay [4] it was 5.6%; in assay [5], -5.7%; in assay [6], -9.85%.

As to `CN1C(C)(C)CC(O)(C(O)(c2ccccc2)c2ccccc2)CC1(C)C`, the growth inhibition in assay [1] was 10.4%; in assay [2], -9.35%; in assay [3] it was -14.6%; in assay [4] it was -14%; in assay [5], -11.2%; in assay [6], 3.7%.

As for `O=c1[nH]c(-c2ccc(Cl)cc2)cs1`, the growth inhibition in assay [1] was -1.25%; in assay [2], -14.8%; in assay [3], -7%; in assay [4], -5.65%; in assay [5] it was -19.9%; in assay [6] it was -16.1%.

Consider `CCOC(=O)C(CCN(C)C)C(=O)OCC`, for which the growth inhibition in assay [1] was 5.75%; in assay [2], -10.2%; in assay [3] it was 2.8%; in assay [4], 1.1%; in assay [5] it was -23.1%; in assay [6] it was 14.2%.

As to `CCC(C#N)NC1CCN(Cc2ccccc2)CC1` (stereo not given), the growth inhibition was 1.3% in assay [1]; -23.1% in assay [2]; -2.05% in assay [3]; 6.1% in assay [4]; -7.75% in assay [5]; 5.85% in assay [6].

On to `O=C1OC(c2ccccc2)=N/C1=C/c1c(-c2ccccc2)c(-c2ccccc2)c2n1CCC2`, for which the growth inhibition in assay [1] was 21.9%; in assay [2], 9.75%; in assay [3], 3.05%; in assay [4] it was 25.5%; in assay [5] it was -4.45%; in assay [6] it was 18.6%.

Take `CCCCC1(O)C(=O)N(c2ccccc2)N(c2ccccc2)C1=O`: the growth inhibition in assay [1] was 17.2%; in assay [2] it was 11.1%; in assay [3], 7.45%; in assay [4] it was 13.1%; in assay [5], 22.4%; in assay [6], 4.2%.

As for `COc1ccc(/C=C2/C[N+](C)(C)C/C(=C/c3ccc(OC)cc3)C2=O)cc1`, the growth inhibition in assay [1] is 10.3%; in assay [2] it was 11.8%; in assay [3] it was -7.15%; in assay [4] it was 6.15%; in assay [5], 16.4%; in assay [6] it was -2.25%.

Turning to `O=S(=O)(c1ccccc1)c1cccc2c1NCCC2`, the growth inhibition was 34.9% in assay [1]; -1.75% in assay [2]; 34.4% in assay [3]; 8.4% in assay [4]; 62.3% in assay [5]; 43.6% in assay [6].

Regarding `O=C(c1ccc(Br)cc1)C1SC2(C(=O)c3ccc(Br)cc3)SC(C(=O)c3ccc(Br)cc3)C(C(=O)c3ccc(Br)cc3)SC2(C(=O)c2ccc(Br)cc2)SC1C(=O)c1ccc(Br)cc1` (stereo not given), the growth inhibition in assay [1] is -8.8%; in assay [2] it was 3.75%; in assay [3] it was -17.4%; in assay [4] it was -11.9%; in assay [5], -2.95%; in assay [6] it was -24.4%.

`N#CCC(=O)N/N=C/c1ccccc1`: the growth inhibition in assay [1] is 8.3%; in assay [2] it was -27.1%; in assay [3] it was 0.55%; in assay [4], 9.95%; in assay [5], -5.85%; in assay [6], 9.4%.

With `Cc1ccccc1N=Cc1ccccc1O.[Co]`, the growth inhibition in assay [1] was 12.2%; in assay [2], 11.2%; in assay [3], 27.4%; in assay [4], -17.4%; in assay [5], 0.3%; in assay [6], 32%.
